Hit rate of the full screen: of about 5,500 compounds, about 2,000 (36%) were called active. Not shown: some 18% with an inconclusive outcome. Rule as the data show it: active = normalized growth mostly below about 0.91 (no sharp cut-off); inconclusive = no clear call, values can overlap the other calls; inactive = mostly above about 0.92. The list shows a part of the results.
Experiment: chemical genetic growth profiling, strain panel (AID 1159580);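 also: tested at 20 µM; growth read once vehicle control cultures reached saturation at 30 °C; 1 = growth at the plate median or of vehicle wells; lower values mean less growth of the strain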
Settings: growth OD

Measured: normalized growth

C#C[C@]1(O)CCC2C3CCC4=CC(=O)CC[C@@H]4C3CC[C@@]21CC (stereo not given in full)
inactive: S. cerevisiae deletion strains, locus YJR066W, strain TOR1, active compounds read low 0.91 | S. cerevisiae deletion strains, locus YKL009W, strain mrt4, active compounds read low 0.96 | S. cerevisiae deletion strains, locus YKL068W, active compounds read low 0.999 | S. cerevisiae deletion strains, locus YKL085W, strain MDH1 (second series), active compounds read low 0.988 | S. cerevisiae deletion strains, locus YKL085W, strain MDH1, active compounds read low 0.988 | S. cerevisiae deletion strains, locus YKL160W, strain elf1, active compounds read low 0.988 | S. cerevisiae deletion strains, locus YKL190W, strain CNB1, active compounds read low 1.01 | S. cerevisiae deletion strains, locus YKR001C, strain vps1, active compounds read low 1 | S. cerevisiae deletion strains, locus YKR026C, strain gcn3, active compounds read low 1 | S. cerevisiae deletion strains, locus YKR091W, strain srl3, active compounds read low 0.993 | S. cerevisiae deletion strains, locus YLL001W, strain dnm1, active compounds read low 0.987 | S. cerevisiae deletion strains, locus YLL026W, active compounds read low 1 | S. cerevisiae deletion strains, locus YLL041C, strain sdh2, active compounds read low 0.99 | S. cerevisiae deletion strains, locus YLR027C, strain aat2, active compounds read low 0.989 | S. cerevisiae deletion strains, locus YLR039C, strain RIC1, active compounds read low 0.949 | S. cerevisiae deletion strains, locus YLR058C, strain SHM2, active compounds read low 0.998 | S. cerevisiae deletion strains, locus YLR102C, strain apc9, active compounds read low 0.992 | S. cerevisiae deletion strains, locus YLR113W, strain HOG1, active compounds read low 0.946 | S. cerevisiae deletion strains, locus YLR221C, strain rsa3, active compounds read low 0.997 | S. cerevisiae deletion strains, locus YLR258W, strain gsy2, active compounds read low 1 | S. cerevisiae deletion strains, locus YLR262C, strain YPT6, active compounds read low 0.903 | S. cerevisiae deletion strains, locus YLR268W, strain sec22, active compounds read low 0.958 | S. cerevisiae deletion strains, locus YLR320W, strain mms22, active compounds read low 0.96 | S. cerevisiae deletion strains, locus YLR330W, strain CHS5, active compounds read low 0.991 | S. cerevisiae deletion strains, locus YLR342W, strain FKS1 (second series), active compounds read low 0.983 | S. cerevisiae deletion strains, locus YLR342W, strain FKS1, active compounds read low 0.985 | S. cerevisiae deletion strains, locus YLR357W, strain rsc2, active compounds read low 1.06 | S. cerevisiae deletion strains, locus YLR370C, strain arc18, active compounds read low 0.984 | S. cerevisiae deletion strains, locus YLR371W, strain rom2, active compounds read low 0.992 | S. cerevisiae deletion strains, locus YLR384C, strain iki3, active compounds read low 0.992 | S. cerevisiae deletion strains, locus YLR418C, strain cdc73, active compounds read low 1.03 | S. cerevisiae deletion strains, locus YML016C, strain PPZ1, active compounds read low 0.989 | S. cerevisiae deletion strains, locus YML032C, strain rad52, active compounds read low 0.977 | S. cerevisiae deletion strains, locus YML120C, strain ndi1, active compounds read low 1.01 | S. cerevisiae deletion strains, locus YML124C, strain tub3, active compounds read low 0.988 | S. cerevisiae deletion strains, locus YMR058W, strain fet3, active compounds read low 0.987 | S. cerevisiae deletion strains, locus YMR078C, strain ctf18, active compounds read low 0.989 | S. cerevisiae deletion strains, locus YMR125W, strain sto1, active compounds read low 1 | S. cerevisiae deletion strains, locus YMR129W, active compounds read low 0.983 | S. cerevisiae deletion strains, locus YMR205C, strain PFK2, active compounds read low 0.989 | S. cerevisiae deletion strains, locus YMR223W, strain ubp8, active compounds read low 0.987 | S. cerevisiae deletion strains, locus YMR231W, strain pep5, active compounds read low 0.999 | S. cerevisiae deletion strains, locus YMR307W, strain GAS1, active compounds read low 1.12 | S. cerevisiae deletion strains, locus YNL067W, strain RPL9B, active compounds read low 1.01 | S. cerevisiae deletion strains, locus YNL071W, strain lat1, active compounds read low 0.992 | S. cerevisiae deletion strains, locus YNL128W, strain TEP1, active compounds read low 0.988 | S. cerevisiae deletion strains, locus YNL153C, strain GIM3, active compounds read low 1.01 | S. cerevisiae deletion strains, locus YNL183C, strain NPR1, active compounds read low 0.922 | S. cerevisiae deletion strains, locus YNL209W, strain ssb2, active compounds read low 0.993 | S. cerevisiae deletion strains, locus YNL233W, strain BNI4, active compounds read low 0.992 | S. cerevisiae deletion strains, locus YNL248C, strain rpa49, active compounds read low 1 | S. cerevisiae deletion strains, locus YNL250W, strain rad50, active compounds read low 0.988 | S. cerevisiae deletion strains, locus YNL271C, strain bni1, active compounds read low 0.982 | S. cerevisiae deletion strains, locus YNL298W, strain CLA4, active compounds read low 0.961 | S. cerevisiae deletion strains, locus YNL307C, strain MCK1, active compounds read low 0.98 | S. cerevisiae deletion strains, locus YNL322C, strain KRE1 (second series), active compounds read low 1 | S. cerevisiae deletion strains, locus YNR049C, strain mso1, active compounds read low 1 | S. cerevisiae deletion strains, locus YNR052C, strain pop2, active compounds read low 0.964 | S. cerevisiae deletion strains, locus YOL006C, strain TOP1, active compounds read low 1.03 | S. cerevisiae deletion strains, locus YOL012C, strain htz1 1.51 | S. cerevisiae deletion strains, locus YOL147C, strain pex11, active compounds read low 0.994 | S. cerevisiae deletion strains, locus YOR001W, strain rrp6, active compounds read low 0.967 | S. cerevisiae deletion strains, locus YOR061W, strain CKA2, active compounds read low 0.983 | S. cerevisiae deletion strains, locus YOR069W, strain VPS5, active compounds read low 0.991 | S. cerevisiae deletion strains, locus YOR070C, strain gyp1, active compounds read low 0.995 | S. cerevisiae deletion strains, locus YOR080W, strain dia2, active compounds read low 0.996 | S. cerevisiae deletion strains, locus YOR083W, strain WHI5, active compounds read low 0.997 | S. cerevisiae deletion strains, locus YOR106W, strain vam3, active compounds read low 0.997 | S. cerevisiae deletion strains, locus YOR136W, strain idh2, active compounds read low 0.991 | S. cerevisiae deletion strains, locus YOR144C, strain elg1, active compounds read low 0.994 | S. cerevisiae deletion strains, locus YOR184W, strain ser1, active compounds read low 0.912 | S. cerevisiae deletion strains, locus YOR231W, strain MKK1, active compounds read low 0.983 | S. cerevisiae deletion strains, locus YOR265W, strain rbl2, active compounds read low 1 | S. cerevisiae deletion strains, locus YOR270C, strain vph1, active compounds read low 0.957 | S. cerevisiae deletion strains, locus YOR290C, strain snf2, active compounds read low 0.98 | S. cerevisiae deletion strains, locus YOR316C, strain cot1, active compounds read low 0.989 | S. cerevisiae deletion strains, locus YPL051W, strain arl3, active compounds read low 0.979 | S. cerevisiae deletion strains, locus YPL055C, strain LGE1, active compounds read low 1.04 | S. cerevisiae deletion strains, locus YPL078C, strain atp4, active compounds read low 0.996 | S. cerevisiae deletion strains, locus YPL106C, strain sse1, active compounds read low 1.06 | S. cerevisiae deletion strains, locus YPL240C, strain hsp82, active compounds read low 1 | S. cerevisiae deletion strains, locus YPL241C, strain CIN2, active compounds read low 1 | S. cerevisiae deletion strains, locus YPL256C, strain CLN2, active compounds read low 0.963 | S. cerevisiae deletion strains, locus YPR119W, strain clb2, active compounds read low 1 | S. cerevisiae deletion strains, locus YPR141C, strain kar3, active compounds read low 0.983 | S. cerevisiae deletion strains, locus YPR163C, strain tif3, active compounds read low 0.99 | S. cerevisiae deletion strains, locus YPR167C, strain met16, active compounds read low 0.988 | S. cerevisiae deletion strains, strain wtn01, active compounds read low 0.973 | S. cerevisiae strains, strain wild type, active compounds read low 1.02
active: S. cerevisiae deletion strains, locus YLR262C, strain YPT6 (second series), active compounds read low 0.829

Source: PubChem BioAssay AID1159580 (chemical genetic matrix, 2015)
